This experiment addresses PADI4, Q9UM07. Nature of the experiment: log2 enrichment score relative to parent PADI4_3 peptide (binding to PADI4); higher = tighter binding than parent. Particulars: CaCl2: 10 mM. Here is the method: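 Deep mutational scan of the cyclic peptide PADI4_3 (ClAc-D-Tyr1 initiator, thioether-cyclised to Cys12, C-terminal Gly plus HA tag, mRNA-displayed). Positions 2-11 were each randomised by NNK codons; Met was reprogrammed as N-methyl-alanine (MeA). One round of equilibrium panning against bead-immobilised human PADI4 (100 nM, 10 mM CaCl2, RT). Log2 enrichment (bound/input frequency) relative to the parent sequence (0 = parent), mean of three independent selections.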

Chain of PADI4, Q9UM07 (Q9UM07 whole entry): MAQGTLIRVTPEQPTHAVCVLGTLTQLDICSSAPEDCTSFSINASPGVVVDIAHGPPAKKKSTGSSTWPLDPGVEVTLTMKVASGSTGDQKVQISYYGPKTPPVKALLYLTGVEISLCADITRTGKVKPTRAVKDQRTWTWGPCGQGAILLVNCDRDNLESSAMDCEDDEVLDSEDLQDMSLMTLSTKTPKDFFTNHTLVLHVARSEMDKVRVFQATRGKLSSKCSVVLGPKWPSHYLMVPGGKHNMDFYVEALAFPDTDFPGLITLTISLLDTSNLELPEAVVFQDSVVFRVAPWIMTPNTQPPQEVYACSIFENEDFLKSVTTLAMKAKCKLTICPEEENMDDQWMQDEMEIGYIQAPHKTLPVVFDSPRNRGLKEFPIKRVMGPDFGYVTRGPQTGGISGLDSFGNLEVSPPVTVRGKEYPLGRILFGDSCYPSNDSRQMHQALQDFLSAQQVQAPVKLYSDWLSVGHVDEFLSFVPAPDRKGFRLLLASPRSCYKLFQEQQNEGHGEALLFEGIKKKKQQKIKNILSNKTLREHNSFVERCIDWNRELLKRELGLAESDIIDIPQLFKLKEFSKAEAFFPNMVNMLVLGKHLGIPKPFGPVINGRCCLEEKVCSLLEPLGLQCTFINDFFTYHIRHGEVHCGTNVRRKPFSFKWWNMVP

B1: PADI4_3_Y11E Y11E (peptide)
chain: YRDHHYRHPKECG
For the molecule B1, the log2 enrichment score is -4.21.

B2: PADI4_3_H5R H5R (peptide)
chain: YRDHRYRHPKYCG
Turning to B2, the log2 enrichment score was -3.55.

B3: PADI4_3_H5S H5S (peptide)
chain: YRDHSYRHPKYCG
For B3, the log2 enrichment score is -3.98.

B4: PADI4_3_H5C H5C (peptide)
chain: YRDHCYRHPKYCG
On to B4, for which the log2 enrichment score was -4.

B5: PADI4_3_P9S P9S (peptide)
chain: YRDHHYRHSKYCG
For B5, the log2 enrichment score was -1.69.

B6: PADI4_3_R7E R7E (peptide)
chain: YRDHHYEHPKYCG
B6: the log2 enrichment score is -0.753.

B7: PADI4_3_H5D H5D (peptide)
chain: YRDHDYRHPKYCG
Take B7: the log2 enrichment score was -4.15.

B8: PADI4_3_R2D R2D (peptide)
chain: YDDHHYRHPKYCG
As for B8, the log2 enrichment score was -3.75.

B9: PADI4_3_D3D D3D (peptide)
chain: YRDHHYRHPKYCG
For the molecule B9, the log2 enrichment score is 0.

B10: PADI4_3_P9R P9R (peptide)
chain: YRDHHYRHRKYCG
As to B10, the log2 enrichment score is -1.83.

B11: PADI4_3_D3E D3E (peptide)
chain: YREHHYRHPKYCG
Turning to B11, the log2 enrichment score was -2.84.

B12: PADI4_3_H4H H4H (peptide)
chain: YRDHHYRHPKYCG
On to B12, for which the log2 enrichment score is 0.

B13: PADI4_3_R2C R2C (peptide)
chain: YCDHHYRHPKYCG
B13: the log2 enrichment score is -2.34.

B14: PADI4_3_K10R K10R (peptide)
chain: YRDHHYRHPRYCG
Take B14: the log2 enrichment score was -0.238.

B15: PADI4_3_Y11D Y11D (peptide)
chain: YRDHHYRHPKDCG
Regarding B15, the log2 enrichment score was -3.74.

B16: PADI4_3_R7C R7C (peptide)
chain: YRDHHYCHPKYCG
Regarding B16, the log2 enrichment score was -0.84.

B17: PADI4_3_K10D K10D (peptide)
chain: YRDHHYRHPDYCG
As for B17, the log2 enrichment score was -2.34.

B18: PADI4_3_D3K D3K (peptide)
chain: YRKHHYRHPKYCG
With B18, the log2 enrichment score is -3.84.

B19: PADI4_3_Y11C Y11C (peptide)
chain: YRDHHYRHPKCCG
Take B19: the log2 enrichment score is -3.92.

B20: PADI4_3_Y6K Y6K (peptide)
chain: YRDHHKRHPKYCG
For B20, the log2 enrichment score was -1.84.

B21: PADI4_3_K10K K10K (peptide)
chain: YRDHHYRHPKYCG
Take B21: the log2 enrichment score is 0.

B22: PADI4_3_Y6E Y6E (peptide)
chain: YRDHHERHPKYCG
As to B22, the log2 enrichment score is -1.85.

B23: PADI4_3_D3H D3H (peptide)
chain: YRHHHYRHPKYCG
Regarding B23, the log2 enrichment score was -3.57.

B24: PADI4_3_Y6R Y6R (peptide)
chain: YRDHHRRHPKYCG
Take B24: the log2 enrichment score was -0.786.

B25: PADI4_3_H8E H8E (peptide)
chain: YRDHHYREPKYCG
Consider B25, for which the log2 enrichment score is -3.8.

B26: PADI4_3_R2K R2K (peptide)
chain: YKDHHYRHPKYCG
B26: the log2 enrichment score is 0.59.

B27: PADI4_3_H8D H8D (peptide)
chain: YRDHHYRDPKYCG
As to B27, the log2 enrichment score was -3.82.

B28: PADI4_3_D3C D3C (peptide)
chain: YRCHHYRHPKYCG
Turning to B28, the log2 enrichment score is -4.3.

B29: PADI4_3_Y6S Y6S (peptide)
chain: YRDHHSRHPKYCG
With B29, the log2 enrichment score is -2.21.

B30: PADI4_3_P9E P9E (peptide)
chain: YRDHHYRHEKYCG
As for B30, the log2 enrichment score is -1.89.

B31: PADI4_3_P9D P9D (peptide)
chain: YRDHHYRHDKYCG
B31: the log2 enrichment score is -2.06.

B32: PADI4_3_P9K P9K (peptide)
chain: YRDHHYRHKKYCG
On to B32, for which the log2 enrichment score was -1.76.

B33: PADI4_3_Y6C Y6C (peptide)
chain: YRDHHCRHPKYCG
B33: the log2 enrichment score is -3.47.

B34: PADI4_3_R7K R7K (peptide)
chain: YRDHHYKHPKYCG
As to B34, the log2 enrichment score is -0.44.

B35: PADI4_3_H4E H4E (peptide)
chain: YRDEHYRHPKYCG
In the case of B35, the log2 enrichment score was -3.05.

B36: PADI4_3_H4R H4R (peptide)
chain: YRDRHYRHPKYCG
For B36, the log2 enrichment score was found to be 2.48.

B37: PADI4_3_H8K H8K (peptide)
chain: YRDHHYRKPKYCG
For B37, the log2 enrichment score was -3.86.

B38: PADI4_3_K10C K10C (peptide)
chain: YRDHHYRHPCYCG
Turning to B38, the log2 enrichment score is -2.06.

B39: PADI4_3_H4K H4K (peptide)
chain: YRDKHYRHPKYCG
Turning to B39, the log2 enrichment score was -2.3.

B40: PADI4_3_Y6D Y6D (peptide)
chain: YRDHHDRHPKYCG
As for B40, the log2 enrichment score is -2.27.

B41: PADI4_3_R2S R2S (peptide)
chain: YSDHHYRHPKYCG
As to B41, the log2 enrichment score was -2.91.

B42: PADI4_3_R7S R7S (peptide)
chain: YRDHHYSHPKYCG
In the case of B42, the log2 enrichment score is -0.05.

B43: PADI4_3_Y11K Y11K (peptide)
chain: YRDHHYRHPKKCG
Take B43: the log2 enrichment score is -4.77.

B44: PADI4_3_R2R R2R (peptide)
chain: YRDHHYRHPKYCG
Turning to B44, the log2 enrichment score stood at 0.

B45: PADI4_3_R2E R2E (peptide)
chain: YEDHHYRHPKYCG
On to B45, for which the log2 enrichment score was -2.93.

B46: PADI4_3_D3R D3R (peptide)
chain: YRRHHYRHPKYCG
Regarding B46, the log2 enrichment score is -2.94.

B47: PADI4_3_K10S K10S (peptide)
chain: YRDHHYRHPSYCG
With B47, the log2 enrichment score is -1.42.

B48: PADI4_3_R7D R7D (peptide)
chain: YRDHHYDHPKYCG
Take B48: the log2 enrichment score was 0.031.

B49: PADI4_3_H4C H4C (peptide)
chain: YRDCHYRHPKYCG
B49: the log2 enrichment score was -3.15.

B50: PADI4_3_H8C H8C (peptide)
chain: YRDHHYRCPKYCG
For B50, the log2 enrichment score was -2.95.

B51: PADI4_3_H8R H8R (peptide)
chain: YRDHHYRRPKYCG
As to B51, the log2 enrichment score was -3.15.

B52: PADI4_3_Y11R Y11R (peptide)
chain: YRDHHYRHPKRCG
As for B52, the log2 enrichment score was -3.96.

B53: PADI4_3_P9C P9C (peptide)
chain: YRDHHYRHCKYCG
As to B53, the log2 enrichment score is -2.79.

B54: PADI4_3_R7R R7R (peptide)
chain: YRDHHYRHPKYCG
Take B54: the log2 enrichment score was 0.

B55: PADI4_3_H8S H8S (peptide)
chain: YRDHHYRSPKYCG
Take B55: the log2 enrichment score is -2.81.

B56: PADI4_3_H4D H4D (peptide)
chain: YRDDHYRHPKYCG
For B56, the log2 enrichment score was -4.33.

B57: PADI4_3_K10E K10E (peptide)
chain: YRDHHYRHPEYCG
For B57, the log2 enrichment score is -1.11.

B58: PADI4_3_H5E H5E (peptide)
chain: YRDHEYRHPKYCG
B58: the log2 enrichment score was -4.25.

B59: PADI4_3_H5K H5K (peptide)
chain: YRDHKYRHPKYCG
Take B59: the log2 enrichment score is -2.71.

Source of the values: the supplement of paper PMC11555231.
